The whole screen tested about 4,100 compounds, of which about 1,600 (39%) were called active. Another 25% or so got no clear call; they are omitted. Calls follow the shape of the dose curve; as a rule, active = well fitted inhibition curve with a large enough effect; inconclusive = small, poorly fitted or top-dose-only effect; inactive = no such curve, though single readings can be large or run the other way. This is one part of the list.
% is scaled to controls: 0 for no effect and ±100 for the full control effect; potency is read from the fitted curve at half-maximal effect.

The test is described as follows: qHTS Validation assay for Inhibitors of Plasmodium falciparum Dd2 growth in vitro. Also: nearly all actives have a fitted effect of over 70% in size. The conditions noted are these: P. falciparum Dd2 in RBCs, SYBR Green growth, 72 h; series mostly up to 28.7 µM; activity change, negative = inhibition: at the top concentration. Summed up: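 P. falciparum Dd2-infected red blood cells (2.5% hematocrit, 0.3% parasitemia) grown 72 h at 37 °C under 5% O2 with compounds in a titration, 29 uM to 0.5 nM final. Growth read as SYBR Green-1 fluorescence after ~16 h lysis; artesunate 300 nM as positive control.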
(In general: In qHTS, concentration-response curves come from the screen itself.)
As for `CCCc1nn2c(=O)cc(COC(=O)c3cccc(NC(=O)COc4ccccc4C)c3)nc2s1`, the Potency is 13.3 µM (active). Consider `Cc1cn2nc(C(=O)NCc3ccccn3)cc2c(=O)[nH]1`, for which the “activity change, negative = inhibition” value is 6.06% (inactive). Take `COc1ccc(OCCn2cc(C(=O)c3ccco3)c3ccccc32)cc1`: the Potency was 2.11 µM (active). On to `CN(CC1CCOCC1)S(=O)(=O)c1ccc(C(F)(F)F)cc1`, for which the “activity change, negative = inhibition” value is -9.41% (inactive). For the molecule `CC(CCc1ccccc1)NCC(O)c1cccc([N+](=O)[O-])c1` (configuration not stated), the Potency is 0.473 µM (active). As to `CCOc1cc2[nH]c(=O)n(Cc3ccc(C(=O)N4CCN(c5cccc(Cl)c5)CC4)cc3)c(=O)c2cc1OCC`, the “activity change, negative = inhibition” value was 23.4% (inactive). Still for that read-out and setting: for `CCC(=O)N1CCN(c2nc3c(s2)CC(C(=O)NCc2ccc(C)o2)CC3)CC1` (configuration not stated) the value was -36.4% (inactive); for `O=C(Nc1cccc(C(F)(F)F)c1)c1nc2c(o1)CCN(Cc1cccc(F)c1)CC2`, 13.4% [at 43.1 µM] (inactive); for `O=C1Nc2ccc(-c3ccc(Cl)cc3)cc2C(=O)N2CCN(C(=O)c3ccccc3)C[C@H]12`, -13.6% (inactive).

For the molecule `OC(CNC1CCCCCC1)COc1cccc2ccccc12` (configuration not stated), the Potency is 1.88 µM (active). As for `CCc1noc(-c2cn(C3CCCN(C(=O)c4ccc5c(c4)OCO5)C3)nn2)n1` (configuration not stated), the “activity change, negative = inhibition” value was -13.6% (inactive).

`COc1ccc(CNC[C@H]2O[C@H](Cc3cc(-c4ccccc4)on3)CC[C@@H]2O)cc1`: the Potency is 3.85 µM (active). With `O=C(CCc1nc2cccnc2n1Cc1ccccc1)NCc1cccc(Cl)c1`, the “activity change, negative = inhibition” value was 12.7% (inactive). In the case of `COc1ccc(-c2ccc3ncc(Nc4ccnc(N5CCOCC5)c4)n3n2)cn1`, the Potency is 4.85 µM (active).

With `O=C(Nc1ccccc1)[C@H]1O[C@H](CCN2CCN(c3ccc(F)cc3)CC2)CC[C@@H]1O`, the Potency is 10.9 µM (active). With `CC(C)Oc1ccc2c(NC(=O)c3ccn(C)n3)nn(CC(F)(F)F)c2c1`, the “activity change, negative = inhibition” value is 22.3% (inactive). Consider `COc1cccc(Nc2ccc3c(n2)C(C)(C(=O)NC2CCC2)CN(C)C3)c1` (configuration not stated), for which the Potency is 15.3 µM (active).

In the case of `COc1cc(SC)ccc1C(=O)N[C@H]1CCN2C(=O)N(c3ccc(Cl)cc3)C(=O)[C@@H]2C1`, the “activity change, negative = inhibition” value is -1.61% (inactive).

On to `O=C(c1ccc(F)c(Cl)c1)N1CCC[C@H]1c1nc(-c2ccccc2)no1`, for which the “activity change, negative = inhibition” value is 11.4% (inactive). On the same count and under the same terms, with `CN(C)C[C@H]1C[C@@H](CO)CN(C(=O)c2ccccc2OC(F)(F)C(F)F)C1` the figure was 26.4% (inactive).

Consider `CCC(=O)C1=C(c2cccc([N+](=O)[O-])c2)N(C(=O)CC)n2c(nnc2-c2ccccc2)S1`, for which the Potency is 5.31 µM (active). For `CCOC(=O)CCn1nc(-c2ccc(C)cc2)c2ccccc2c1=O`, the “activity change, negative = inhibition” value was -3.49% (inactive). For `CNCC(=O)N1CCC2(CC1)CN(Cc1ccccc1)CC2CO` (configuration not stated), the “activity change, negative = inhibition” value is 8.38% (inactive). Regarding `Cc1ccc(C(=O)NC2CCCN(c3cc(-c4ccccc4)[nH]n3)C2)s1` (configuration not stated), the “activity change, negative = inhibition” value is 1.75% (inactive).

As for `Cc1ccc(S(=O)(=O)N2CCC(C(=O)NC3CCCC3)CC2)cc1Cl`, the “activity change, negative = inhibition” value was -26.1% (inactive).

As for `O=C1CCN(Cc2ccc(F)cc2F)CCCC(c2nc(-c3cnccn3)no2)CCN1` (configuration not stated), the “activity change, negative = inhibition” value was -24.9% (inactive). Regarding `CCc1ccc(N=C2NC(=O)CC(C(=O)Nc3ccc(OC)cc3)S2)cc1` (configuration not stated), the “activity change, negative = inhibition” value was -23.4% (inactive). On to `O=C1NC2(CCN(Cc3ccc(C(F)(F)F)cc3)CC2)COc2ccccc21`, for which the Potency is 8.41 µM (active). For `CN(C)CCNC(=O)c1cc(-c2ccccc2F)cc2c1OCCN2Cc1cccnc1`, the Potency is 6.85 µM (active). For the molecule `COc1ccc(-c2cnc3[nH]cc(CC(=O)NCc4cccnc4)c3c2)cc1OC`, the Potency is 1.53 µM (active). Take `CCC1=C(C(=O)OC)C(c2cccc(F)c2)N2C(CC(=O)NCCc3cccs3)=CSC2=N1` (configuration not stated): the Potency was 9.44 µM (active). As for `CC1=C(C(=O)Nc2ccccc2)C(c2cc(Br)ccc2F)n2ncc(C(=O)Nc3ccccc3)c2N1` (configuration not stated), the Potency was 1.68 µM (active). In the case of `COc1ccc(CNC(=O)C2CCN(c3nc(-c4ccccc4)nc4c3CCC4)CC2)cc1`, the Potency was 7.5 µM (active). As to `COc1cc(NC(=O)CSc2nc(-c3ccccc3)no2)cc(OC)c1`, the Potency was 2.37 µM (active). In the case of `O=C(Nc1ccc(Cl)cc1)N1CCC2(CC1)CCN(Cc1cccs1)c1ccccc1O2`, the Potency was 8.41 µM (active). For the molecule `O=C1CC(c2ccccc2)N(C(=O)CNC(=O)c2ccc3[nH]ccc3c2)CCCCCN1` (configuration not stated), the Potency was 15 µM (active). On to `CCOc1cccc(CC(=O)Nc2ccc3nc(N4CCCCC4)cc(C)c3c2)c1OCC`, for which the Potency is 6.68 µM (active). In the case of `CCOc1c(CNCCSc2nnnn2C)cccc1OC`, the “activity change, negative = inhibition” value is -28% (inactive). For `COc1ccc(O)c(-c2cc(-c3cccs3)[nH]n2)c1`, the “activity change, negative = inhibition” value was 312% (inactive). Turning to `CCCCn1c2c(c(=N)c3c1CCC3)CCC2`, the Potency was 8.41 µM (active). With `CN1CCOc2c(C(=O)NCc3cccnc3)cc(-c3cccc4[nH]ccc34)cc21`, the Potency was 8.63 µM (active). With `CCN1CCN(c2cc(C)c3cc(NC(=O)c4cc(OC)c(OC)c(OC)c4)ccc3n2)CC1`, the Potency is 1.33 µM (active). Same read-out and setting: with `CC(=O)Nc1ccc2nnc(-c3ccc(C(=O)N4CCCCCC4)cc3)n2c1` the figure was 8.41 µM (active); with `CCCCN(C(=O)c1cccc(S(=O)(=O)N(C)c2ccc(C)cc2)c1)c1c(N)n(CCCC)c(=O)[nH]c1=O`, 5.31 µM (active). Take `F[C@@H]1CN(CC2CC2)C[C@@H]1OCc1nc2ccccc2o1`: the “activity change, negative = inhibition” value is 2.15% [at 57.5 µM] (inactive). With `CCOC(=O)C1=C(C)NC(=S)N(C(C)=O)C1c1ccc(Cl)cc1` (configuration not stated), the “activity change, negative = inhibition” value is -15% (inactive). For `NCC(=O)N1CCC(n2nccc2NC(=O)c2ccc3c(c2)OCO3)CC1`, the “activity change, negative = inhibition” value is 37.3% (inactive).

Take `Cc1cccc(-c2nnc(SCC(=O)NC3CC3)n2C)c1`: the “activity change, negative = inhibition” value is 83.7% (inactive). On to `CCN1CCN(Cc2ccc(NC(=O)c3cc(NC(=O)c4cncc(-c5ccc(C#N)cc5)c4)cc(OC)c3)cc2C(F)(F)F)CC1`, for which the Potency was 0.596 µM (active). As for `Cc1ccc(CSCc2ccc(C(=O)NC3CC3)o2)cc1`, the Potency is 2.66 µM (active). In the case of `COc1ccc2cc1Nc1ccc(cc1)C[C@H](NCc1ccc(C)o1)C(=O)N(C)[C@H](C(=O)NCCC(C)C)C2`, the Potency was 5.96 µM (active). For the molecule `CC(C)Cc1cc(CNc2nccc(-c3cc(C(=O)O)ccn3)n2)no1`, the “activity change, negative = inhibition” value is 51.6% (inactive). With `CC(=O)N(C)C1CCCc2ccccc21` (configuration not stated), the “activity change, negative = inhibition” value was 45.2% [at 57.5 µM] (inactive). Turning to `CN(C)c1ccc(CN2CCC3(CC2)COc2ccccc2C(=O)N3)cc1`, the Potency is 2.66 µM (active). For the molecule `COc1cccc(CC(=O)N2CCCn3nc(C)c(-c4ccccc4OCc4ccccc4)c32)c1`, the Potency was 9.44 µM (active). Turning to `CC(C)(Oc1nn(CCOc2ccccc2)c2ccccc12)C(=O)NCc1cnccn1`, the “activity change, negative = inhibition” value is -20.1% [at 43.1 µM] (inactive). On to `COc1ccc(NC(=O)c2cc3c(N4CCSCC4)nc(C)cn3n2)cc1OC`, for which the “activity change, negative = inhibition” value was -5.63% (inactive). As for `COc1cccc(C(=O)N2CCC(N3C[C@H](O)C[C@H]3C(=O)N3CC=C(c4ccccc4)CC3)CC2)c1`, the Potency was 9.44 µM (active).

For `CC(C)(C)c1cnc([C@@H]2COCCN2Cc2ccccc2O)[nH]1`, the Potency was 13.7 µM (active). In the case of `Cc1ccc(NC(=O)Cn2c(-c3ccccc3)nc(C)c(CCO)c2=O)cc1Cl`, the Potency was 10.6 µM (active).

For the molecule `O=C1CO[C@H]2CCN(Cc3ccc(O)cc3)CC[C@@H]2N1c1ccccc1`, the “activity change, negative = inhibition” value was -26.9% [at 43.1 µM] (inactive). `Cc1c(CN2CC(Oc3ccccc3C(=O)NCc3ccccc3)C2)cnn1C`: the Potency was 4.22 µM (active).

Values taken from PubChem BioAssay AID1347416 (National Center for Advancing Translational Sciences (NCATS), 2020).
